# Test results taken from the supplement of paper PMC3334620.
# Whole data set: some 33,000 sequences, median “E-score (-0.5 to 0.5)” near -0.012, cut for the highest 2% near 0.27. This excerpt belongs to a sample that is enriched for the highest values.
# Biological target: T1, Vhr1 (UniProt P40522)
# T1 sequence: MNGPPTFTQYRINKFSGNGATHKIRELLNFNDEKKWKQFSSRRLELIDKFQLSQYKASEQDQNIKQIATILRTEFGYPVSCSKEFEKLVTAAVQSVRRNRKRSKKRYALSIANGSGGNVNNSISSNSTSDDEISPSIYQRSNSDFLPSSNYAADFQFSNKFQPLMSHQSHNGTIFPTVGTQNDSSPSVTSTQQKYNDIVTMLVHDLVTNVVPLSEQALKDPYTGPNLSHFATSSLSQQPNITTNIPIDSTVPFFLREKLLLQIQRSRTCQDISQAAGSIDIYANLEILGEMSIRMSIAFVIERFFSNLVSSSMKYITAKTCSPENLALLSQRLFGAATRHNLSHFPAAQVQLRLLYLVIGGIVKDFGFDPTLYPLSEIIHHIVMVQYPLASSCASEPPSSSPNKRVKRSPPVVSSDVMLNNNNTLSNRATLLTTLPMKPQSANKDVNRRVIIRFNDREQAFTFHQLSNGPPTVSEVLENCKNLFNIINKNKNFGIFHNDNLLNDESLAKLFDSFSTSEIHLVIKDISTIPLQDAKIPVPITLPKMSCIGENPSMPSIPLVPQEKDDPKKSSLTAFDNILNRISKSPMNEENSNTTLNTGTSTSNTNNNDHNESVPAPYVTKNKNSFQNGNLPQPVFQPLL
# Assay: PBM E-score (8-mer binding enrichment) (E-score (-0.5 to 0.5)); higher = stronger / more preferred TF binding
# Conditions: protein concentration: 200 nM; construct: GST-full length
# Outline: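 Each ungapped eight-base word and its reverse complement, pooled, received an E-score from the Universal PBM Analysis Suite. Underlying scans, normalised with masliner, recorded fluorescent anti-GST bound to GST-tagged yeast transcription factors. These were applied at about 100-200 nM to universal all-10-mer Agilent arrays double-stranded by primer extension.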
row,Sequence,PBM E-score
1,ACTCAGTA,0.281
2,GCAGCCCA,0.0376
3,CTCAGTCC,-0.0479
4,ACACATAA,0.119
5,AGACTACA,0.17
6,CGGAGATC,-0.0653
7,AAGGGTGC,-0.0494
8,ATCATCAG,0.0874
9,GAACCTGA,0.0239
10,ACATAACA,0.0352
11,AGAGTCTC,0.191
12,GCTCATCC,0.0555
13,CTGGTAGA,0.0523
14,GCTTAGGA,-0.0935
15,AGTCACAA,0.391
16,ACGGGTGA,0.117
17,ATCTAAAA,0.0219
18,AGACTCCT,0.186
19,CCGGAGGC,-0.141
20,AGCGACTA,0.211
21,ATAGTCCC,0.0218
22,CCCCCACC,-0.341
23,ACGGTCAT,0.156
24,CAAACGAG,0.0174
25,CGGTAGAC,-0.00049

row,Sequence,PBM E-score
1,AGATCCCG,0.297
2,GTGAATGA,0.0662
3,ATGTGTGA,0.29
4,TAGCACAA,-0.0198
5,ACATAGTG,0.314
6,ACGCAGTC,0.169
7,ACCCACTG,0.22
8,CAGATTAG,-0.0795
9,AGCGCGCG,0.0844
10,CGCAGTCC,0.0797
11,CTACTATC,0.277
12,CCACCAAA,0.0455
13,ACCGCGCG,0.336
14,GAGGCAAC,-0.172
15,AGATGGGC,-0.0228
16,CGTCACGC,-0.208
17,CTAATGAA,0.0817
18,CAGTCAGC,0.232
19,AATAGTCG,0.148
20,GACCCTAA,-0.109
21,ATAGTCAT,0.411
22,CCCCACCA,0.0983
23,TAGCGTAA,-0.0878
24,AGCTCCCT,-0.235
25,AGTAATCA,0.303

row,Sequence,PBM E-score
1,AGTCGGCA,0.282
2,AAGCTGCA,-0.00033
3,AACGAAGG,-0.252
4,AGGAGGGG,0.284
5,ACGATGCT,0.0556
6,ACACACCG,0.223
7,GTCATCGA,0.205
8,CCAGTCAC,0.296
9,ACAGGAGG,-0.164
10,GAACTATA,0.222
11,CACTGCCG,0.173
12,ACATGTGC,0.117
13,TCGACTAA,0.207
14,TAGAGTCA,0.355
15,AGGGGCGA,0.113
16,AAGTCGGC,-0.177
17,GCTCATGA,0.16
18,AAGTCAAT,0.0223
19,GGTCAACC,0.0175
20,CTAATATA,-0.0362
21,CTCAATCA,0.33
22,ACGAGTTG,0.0198
23,CCGACTGA,-0.0635
24,AGGAGTCC,0.165
25,AGTATATG,0.239

row,Sequence,PBM E-score
1,AATCATCT,0.185
2,ACCCAGGA,-0.00244
3,ACACACTC,0.293
4,AGGGGCGG,0.348
5,ACGAATCC,0.117
6,GACTCCAA,0.237
7,CAAGAGCG,0.0553
8,ACTGAGTA,0.263
9,CGTCATGA,0.267
10,CCTGACGC,-0.197
11,CAATCATC,0.284
12,ATGGGTGC,0.0292
13,GATGGGTA,0.285
14,CTGAGTCC,0.292
15,AATCATAA,0.131
16,ACCATGAA,0.276
17,GATTTCCA,0.0482
18,GACTCGCC,0.276
19,CTACTCAG,0.153
20,AACTCACG,0.109
21,AACTCACA,0.202
22,CTCACCGA,0.183
23,ATGCTTGA,0.0306
24,GTGTGCGA,0.0262
25,CCGTTCAG,-0.184

row,Sequence,PBM E-score
1,CCAGTCAG,0.0854
2,GCACTTTA,-0.249
3,CAGTACCC,0.103
4,AACTCCGC,-0.0635
5,CCCGCCGG,0.134
6,CATATATA,0.256
7,AAACGACA,0.138
8,AAGCTACC,0.00426
9,ATGTGGTG,0.227
10,AGACTCCA,0.133
11,GGTGACTA,0.44
12,CATAATCG,0.0927
13,CTGGGTGC,0.123
14,CCTCGGAG,0.00615
15,ACTCCCTC,0.0377
16,GTGATTTA,0.321
17,GAAAGTTC,-0.349
18,AACCCTGA,0.286
19,CATTCGCA,-0.0683
20,ATCAGCTA,0.0387
21,GCTATGAC,0.201
22,CTGTGTAA,0.134
23,ATGGTCCG,0.175
24,GTTGATTA,0.239
25,GAGTGTAA,0.0325

row,Sequence,PBM E-score
1,CTTTGGCC,-0.254
2,GTCACTCA,0.325
3,ATCGCCTA,0.0387
4,GCACACCC,0.139
5,CTCATCAC,0.0121
6,CCTTGAGA,-0.0758
7,CCAAATCG,-0.166
8,ATGATTCG,0.412
9,AGTCGACA,0.197
10,CGTCAGTA,0.02
11,CTACTCAA,0.113
12,AGTCGCCC,0.346
13,CGAGCTCC,-0.102
14,ATGAATCG,0.214
15,ATACATAA,0.135
16,CCATGAGA,0.191
17,CGACTCCG,0.391
18,CCATCGAG,0.0908
19,CGACTACG,0.188
20,CTGTATCA,-0.0153
21,CGAGTCGA,0.224
22,CGAATCAC,0.331
23,GTAGTCCA,-0.0646
24,ATCTTCTG,-0.113
25,CGATACGA,-0.0911

row,Sequence,PBM E-score
1,AGAAGCGA,-0.0198
2,AAGACTAA,0.116
3,GGATCCGA,-0.0296
4,AGCCACAT,0.22
5,GACATGAC,0.202
6,TGCTCAAA,-0.193
7,AACCAATG,0.209
8,ATGTCTAG,0.12
9,GGTCTTTA,-0.0868
10,ACTACCAT,0.278
11,GATGAGTA,0.382
12,GTAGCATA,0.079
13,AAATGAAT,-0.0848
14,AAGAGTTG,-0.154
15,CACTCCGC,0.144
16,AGTCACAG,0.425
17,CACGTGAC,0.108
18,ATTTCTGA,-0.152
19,GCAGTCCC,0.106
20,GAAGAGTC,0.194
21,ACAGTTCC,-0.00019
22,CGCAGTCA,0.363
23,ACGATTGA,0.0265
24,CCTCATCG,0.0284
25,AGTCGCTG,0.216

row,Sequence,PBM E-score
1,AAAATCAT,0.151
2,AGTAGTCG,0.292
3,ATACTGTC,0.137
4,AACACAGC,0.229
5,CGGTTGAC,-0.0106
6,CTCGTGAA,0.0314
7,ATGTAGTC,0.286
8,GACTCAAA,0.266
9,TATAAGCA,0.00418
10,TATCATCA,0.147
11,GGTGTCCA,-0.0191
12,AACTGAAT,0.00051
13,ACTTGTTG,-0.0998
14,AAGCTAGT,-0.0022
15,AACGAATC,0.125
16,ATGACTAA,0.42
17,GCAAAATA,0.00706
18,AGGATTGG,-0.0691
19,ACTGAGTC,0.454
20,ATACTCAA,0.178
21,GGTCGAAC,0.00191
22,ATCCATAC,0.0581
23,CCTCAGTC,0.0647
24,CACAGACC,0.307
25,GTCGTCTA,-0.0586

row,Sequence,PBM E-score
1,AAGATCAG,0.0101
2,ACTCGACG,0.269
3,CCACACTC,-0.0226
4,GCACCTCC,-0.136
5,ACTCCCTG,0.276
6,ACTCGGAG,0.29
7,GACACACC,0.28
8,AAGAAAGT,-0.0406
9,TATTCAGA,0.178
10,GCCTTATA,-0.0741
11,ACACTGCC,0.281
12,CCTCACCG,0.113
13,ACGCCCCA,0.112
14,GTTCACTA,-0.133
15,AGTGGTGC,-0.0378
16,GTTAGTGA,0.0216
17,AGTCGGCG,0.293
18,ACGGAGTG,0.00137
19,CCTGACTA,0.391
